BAZ2B block: BAZ2B (human) inhibition; Q9UIF8; AlphaScreen BAZ2B-H3K14Ac peptide displacement; Potency, µM (top dose mostly 114 µM), for inactives: at the highest dose activity change, negative = inhibition, actives largely listed as inhibitors; 4.4% of 360,000 active; AID 504333; note: potency is the fitted concentration of half-maximal effect; % is set by controls: 0 for no effect and ±100 for the full control effect; nearly all actives have a fitted effect of over 60% in size
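BAZ2B 50 nM plus b-H3(5-23)K14Ac 50 nM, PBS pH 7.4/0.01% Tween-20, 30 min RT; compound added (max 110 uM), 30 min RT; streptavidin donor/Ni-chelate acceptor beads 10 ug/mL final, 20 min dark; AlphaScreen read.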
G9a block: blocks human histone lysine methyltransferase G9a. 8.8% of 350,000 active. Potency, µM (highest dose often 102 µM), for inactives: top-dose activity, negative = inhibition, actives largely listed as inhibitors. G9a H3K9 monomethylation, AlphaScreen, 2 h; note: potency is the fitted concentration of half-maximal effect; % is set by controls: 0 for no effect and ±100 for the full control effect; nearly all actives have a fitted effect of over 75% in size
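Enzyme 20 nM + cpd, 15 min RT; add b-H3K9 pep 500 nM / SAM 20 uM; 2 h RT; anti-H3K9me1 Ab 0.5 ug/mL + SA donor / anti-rabbit acceptor beads 20 ug/mL each, 10 min; AlphaScreen read.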
JMJD2A Tudor: blocks the human JMJD2A Tudor domain | Potency, µM (series often up to 114 µM), inactives show at the highest dose activity change, negative = inhibition, hits mostly inhibitors | AlphaScreen JMJD2A-Tudor / H3K4me3 peptide binding | 4.4% of 390,000 active; note: potency is the fitted concentration of half-maximal effect; % is set by controls: 0 for no effect and ±100 for the full control effect; nearly all actives have a fitted effect of over 50% in size
PLK1 PBD block: blocks phosphopeptide binding to human PLK1 polo-box domain. P53350. Plk1 PBD binding of FITC phosphopeptide, fluorescence polarization. 2.8% of 360,000 active. Potency, µM, for the others: max response, negative = inhibition, actives largely listed as inhibitors; note: potency is the fitted concentration of half-maximal effect; series mostly up to about 57 µM; % is set by controls: 0 for no effect and ±100 for the full control effect; nearly all actives have a fitted effect of over 65% in size
PI5P4K alpha inh: PI5P4K alpha (human) kinase inhibition. max response, %. PI5P4Kalpha enzyme, ADP-Glo luminescence, 60 min; active compounds read low. P48426. 1.2% of 330,000 active. AID 652105; active = max response of -50% or lower; inconclusive = between -30% and -50%; inactive = -30% or higher; note: value at the top dose of about 77 µM; % is set by controls: 0 for no effect and ±100 for the full control effect
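Reactions run in 0.038 M HEPES pH 7.4, 0.28 mM EGTA, 0.1% CHAPS and 5% DMSO, with PI5P4Kalpha, substrate, compound and 5 microM ATP final, one hour at room temperature. Readout is ADP-Glo luminescence.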
HP1b chromo inh: inhibitors of HP1-beta chromodomain binding to methylated histone tails; AlphaScreen HP1-beta / biotin-H3K9me3 peptide binding; P83916; Potency, µM (highest dose often 114 µM), for the others: at the highest dose activity change, negative = inhibition, hits mostly inhibitors; 0.56% of 390,000 active; note: potency is the fitted concentration of half-maximal effect; nearly all actives have a fitted effect of over 70% in size
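HP1-beta protein (50 nM final) preincubated 30 min at room temperature with biotinylated H3(1-18)K9me3 peptide (50 nM) in PBS pH 7.4, 0.01% Tween-20, then compound added for 30 min. AlphaScreen streptavidin donor/nickel chelate acceptor beads (10 ug/mL final), 30 min dark, luminescence read.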
Active calls of the source: *; [ ] = another dose, or the depositor's remark. Rows were chosen to be rich in hits. Some 12% of all compounds tested hit in one or more screens of this group. Unless noted, calls come from the whole dose curve; as a rule, active = well fitted curve in the direction sought with a large enough effect; inconclusive = small, poorly fitted or top-dose-only effect, or another doubt; inactive = no such curve, though single readings can be large; an effect the other way counts as inactive or inconclusive.

Screening CCc1ccccc1NCC(=O)Nc1ccccc1C(=O)OC returned BAZ2B block 1.6%, G9a block 8.3%, JMJD2A Tudor 0.7%, PLK1 PBD block 1.8%, PI5P4K alpha inh 1.6 and HP1b chromo inh 33.0%.
CC(=O)c1ccc(NC(=S)NNC(=O)c2ccccc2[N+](=O)[O-])cc1 was read as BAZ2B block 50.1µM*, G9a block inconclusive, JMJD2A Tudor -10.1%[57.1 µM], PLK1 PBD block inconclusive, PI5P4K alpha inh -16.7 and HP1b chromo inh -10.2%.
Screening CCN(CC(=O)Nc1ccc(OC)cc1)C(=O)c1ccc2ccccc2c1 returned JMJD2A Tudor -8.9%, PLK1 PBD block 4.8%, PI5P4K alpha inh -8.4 and HP1b chromo inh 15.2%.
Screening N#Cc1ccc(-c2nc3ccc(Cl)cn3c2Cc2ccccc2)cc1 returned PLK1 PBD block 3.4% and PI5P4K alpha inh -8.7.
For C#CCOCCOCCOCCNc1nc(N2CCN(C(=O)[C@H](CCCCN)n3cc(C(N)[C@H](C)CC)nn3)CC2)nc(N2CCN(C(=O)[C@H](CCC(=O)O)n3cc(C(N)[C@H](C)CC)nn3)CC2)n1 (some centres not stated) the results were BAZ2B block 79.4µM*, G9a block inconclusive, JMJD2A Tudor 50.1µM*, PLK1 PBD block -9.6%, PI5P4K alpha inh -3.6 and HP1b chromo inh 44.5%.
`Cc1ccc(NN2C(=O)C=C(c3ccccc3)C2=O)cc1` gave BAZ2B block -31.2%, G9a block 10µM*, JMJD2A Tudor -32.4%, PLK1 PBD block 8.44µM*, PI5P4K alpha inh -13.3 and HP1b chromo inh -33.4%.
CC1CN(C2CCN(C(=O)c3ccccc3Cl)CC2)CC(C)O1 (configuration not stated) was read as BAZ2B block inconclusive, G9a block inconclusive, JMJD2A Tudor 35.5µM*, PLK1 PBD block -4.5%, PI5P4K alpha inh 6.0 and HP1b chromo inh inconclusive.
For CN(C)S(=O)(=O)c1cccc(-c2csc(=Nc3ccccc3)n2CCCN2CCOCC2)c1 the results were BAZ2B block 31.6µM*, G9a block 50.1µM*, JMJD2A Tudor 50.1µM*, PLK1 PBD block -6.0%, PI5P4K alpha inh -6.7 and HP1b chromo inh inconclusive.
COc1cc(C(=O)NNC(=O)CN2C(=O)NC(C)(c3ccc(C)cc3)C2=O)cc(OC)c1OC (configuration not stated) was read as BAZ2B block -4.2%, G9a block 10.5%[12.7 µM], JMJD2A Tudor -8.3%, PLK1 PBD block -1.8%, PI5P4K alpha inh 4.5 and HP1b chromo inh 37.9%.
